# Results filed as inconclusive are left out. Active and inactive are the calls of the source. The calls were made as follows: active = hit-call score of the fitted dose curve at least 0.9, where 1 is the maximum; inconclusive = response in the unintended direction; inactive = score below 0.9.
# Key:
# [1] = biological target: human Peroxisome Proliferator-activated Receptor alpha (PPARa), PPARA (gene 5465) (UniProt Q07869); assay: ATG_PPARa_TRANS: Attagene TRANS-FACTORIAL HepG2 Assay for human Peroxisome Proliferator-activated Receptor alpha (PPARa) (AID 2283001);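 as to AC50: potency for gain of reporter signal over DMSO so agonist or activator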
# Outline: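 Cells (HepG2) are transfected with multiple reporter transcription units, exposed to chemical for 24 h, then total RNA is reverse-transcribed and amplified. Labelled products are quantified by capillary electrophoresis; induction is referenced to DMSO.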
# [2] = biological target: human Peroxisome Proliferator-activated Receptor delta (PPARd), PPARD (gene 5467) (UniProt Q03181); assay: ATG_PPARd_TRANS: Attagene TRANS-FACTORIAL HepG2 Assay for human Peroxisome Proliferator-activated Receptor delta (PPARd) (AID 2283002)
# Outline: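 Multiplexed trans-activation format: HepG2 liver cells expressing exogenous NR-Gal4 chimeras and GAL4-UAS reporters were exposed for 24 h. Reporter mRNA was detected by RT-PCR with capillary electrophoresis fluorescence; activity fitted as gain of signal relative to DMSO.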
# [3] = biological target: human Retinoic Acid Receptor beta (RARb), RARB (gene 5915) (UniProt P10826); assay: ATG_RARb_TRANS: Attagene TRANS-FACTORIAL HepG2 Assay for human Retinoic Acid Receptor beta (AID 2283004)
# Outline: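 HepG2, transient MRTU transfection, NR–Gal4 chimera, 24 h treatment; RT-PCR plus CE fluorescence detection of reporter mRNA; gain of signal vs DMSO.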
# [4] = biological target: Peroxisome proliferator-activated receptor gamma (Homo sapiens) (UniProt P37231); assay: ATG_PPARg_TRANS: Attagene TRANS-FACTORIAL HepG2 Assay for human Peroxisome Proliferator-activated Receptor-gamma (PPARg) (AID 2283007)
# Outline: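 After 24 h of chemical exposure, transfected HepG2 cells carrying PPARγ-Gal4 chimera reporter constructs are lysed for RNA. Reporter transcripts are measured by RT-PCR and capillary electrophoresis with fluorescent labelling, and gain of signal is fitted versus DMSO.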
# [5] = biological target: Nuclear receptor subfamily 1 group I member 2 (Homo sapiens) (UniProt O75469); assay: ATG_PXR_TRANS: Attagene TRANS-FACTORIAL HepG2 Assay for human Pregnane X Receptor (PXR) (AID 2283008)
# Outline: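 Trans-factorial format: exogenous NR-Gal4 fusion activity, not endogenous factor, in transfected human HepG2 liver cells. After 24 h dosing, RNA isolated, reverse-transcribed, amplified and resolved by capillary electrophoresis; induction scored versus DMSO.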
# [6] = biological target: human Retinoic Acid Receptor gamma (RARg), RARG (gene 5916) (UniProt P13631); assay: ATG_RARg_TRANS: Attagene TRANS-FACTORIAL HepG2 Assay for human Retinoic Acid Receptor gamma (RARg) (AID 2283009)
# Outline: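 TRANS format measured activity of exogenous NR-GAL4 fusion (RARg) in transfected HepG2 liver cells after 24 h dosing. Induced reporter RNA was detected by RT-PCR/capillary electrophoresis fluorescence, analysed in the positive direction against DMSO.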
# [7] = biological target: human RAR-related Orphan Receptor beta (RORb), RORB (gene 6096) (UniProt Q92753); assay: ATG_RORb_TRANS: Attagene TRANS-FACTORIAL HepG2 Assay for human RAR-related Orphan Receptor beta (RORb) (AID 2283010)
# Outline: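 Transfect HepG2 with multiple GAL4-UAS reporter transcription units; dose chemicals for 24 h; isolate RNA, reverse-transcribe and PCR-amplify reporter sequences; label, digest and resolve fragments by capillary electrophoresis; fit increases relative to DMSO.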
# [8] = biological target: Retinoic acid receptor alpha (Homo sapiens) (UniProt P10276); assay: ATG_RARa_TRANS: Attagene TRANS-FACTORIAL HepG2 Assay for human Retinoic Acid Receptor alpha (RARa) (AID 2283005)
# Outline: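 HepG2 cells transiently transfected with multiple reporter units expressing chimeric RARα-GAL4 fusion, with GAL4-UAS-driven reporters. After 24 h compound exposure, reporter mRNA induction quantified by RT-PCR and capillary electrophoresis with fluorescent labeling; gain-of-signal fitted relative to DMSO control.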
# Sequence of Nuclear receptor subfamily 1 group I member 2 (Homo sapiens) (O75469 whole entry, looked up, the tested form may be a part): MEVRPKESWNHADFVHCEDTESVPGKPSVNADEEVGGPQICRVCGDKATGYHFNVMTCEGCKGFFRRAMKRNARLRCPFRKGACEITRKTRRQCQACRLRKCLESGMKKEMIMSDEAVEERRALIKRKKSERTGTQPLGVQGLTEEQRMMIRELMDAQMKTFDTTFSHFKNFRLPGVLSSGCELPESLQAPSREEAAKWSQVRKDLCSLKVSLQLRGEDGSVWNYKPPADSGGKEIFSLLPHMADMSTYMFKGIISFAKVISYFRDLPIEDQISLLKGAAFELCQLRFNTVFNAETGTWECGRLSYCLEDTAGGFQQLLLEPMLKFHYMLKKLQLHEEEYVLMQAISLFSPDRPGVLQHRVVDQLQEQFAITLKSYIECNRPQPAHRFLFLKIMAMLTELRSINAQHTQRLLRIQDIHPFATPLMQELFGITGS
# Sequence of Retinoic acid receptor alpha (Homo sapiens) (P10276 whole entry, looked up, the tested form may be a part): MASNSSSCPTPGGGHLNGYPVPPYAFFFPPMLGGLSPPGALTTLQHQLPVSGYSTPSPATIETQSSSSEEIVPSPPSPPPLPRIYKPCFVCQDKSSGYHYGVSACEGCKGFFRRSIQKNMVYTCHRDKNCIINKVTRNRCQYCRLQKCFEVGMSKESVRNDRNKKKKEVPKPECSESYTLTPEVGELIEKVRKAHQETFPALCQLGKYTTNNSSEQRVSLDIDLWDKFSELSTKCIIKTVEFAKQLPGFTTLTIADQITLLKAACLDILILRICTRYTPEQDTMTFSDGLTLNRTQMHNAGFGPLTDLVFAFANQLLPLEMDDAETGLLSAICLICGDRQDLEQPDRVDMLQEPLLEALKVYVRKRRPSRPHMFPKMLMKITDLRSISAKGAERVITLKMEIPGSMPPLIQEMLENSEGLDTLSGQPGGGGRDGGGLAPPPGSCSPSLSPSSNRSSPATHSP
# Sequence of human RAR-related Orphan Receptor beta (RORb), RORB (gene 6096) (Q92753 whole entry, looked up, the tested form may be a part): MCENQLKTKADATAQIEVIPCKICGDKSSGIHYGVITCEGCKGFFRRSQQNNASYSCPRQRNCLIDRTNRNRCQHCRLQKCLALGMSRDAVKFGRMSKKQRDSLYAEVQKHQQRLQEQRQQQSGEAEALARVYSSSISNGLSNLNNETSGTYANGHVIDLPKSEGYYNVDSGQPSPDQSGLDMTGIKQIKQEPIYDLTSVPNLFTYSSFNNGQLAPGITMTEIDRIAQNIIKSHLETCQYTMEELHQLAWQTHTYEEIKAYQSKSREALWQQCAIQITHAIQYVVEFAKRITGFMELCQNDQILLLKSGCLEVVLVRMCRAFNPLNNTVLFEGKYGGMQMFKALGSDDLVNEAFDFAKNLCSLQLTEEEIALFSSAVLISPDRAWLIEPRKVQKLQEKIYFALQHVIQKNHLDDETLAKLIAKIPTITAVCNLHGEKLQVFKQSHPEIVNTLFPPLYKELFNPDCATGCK
# Sequence of human Peroxisome Proliferator-activated Receptor alpha (PPARa), PPARA (gene 5465) (Q07869 whole entry, looked up): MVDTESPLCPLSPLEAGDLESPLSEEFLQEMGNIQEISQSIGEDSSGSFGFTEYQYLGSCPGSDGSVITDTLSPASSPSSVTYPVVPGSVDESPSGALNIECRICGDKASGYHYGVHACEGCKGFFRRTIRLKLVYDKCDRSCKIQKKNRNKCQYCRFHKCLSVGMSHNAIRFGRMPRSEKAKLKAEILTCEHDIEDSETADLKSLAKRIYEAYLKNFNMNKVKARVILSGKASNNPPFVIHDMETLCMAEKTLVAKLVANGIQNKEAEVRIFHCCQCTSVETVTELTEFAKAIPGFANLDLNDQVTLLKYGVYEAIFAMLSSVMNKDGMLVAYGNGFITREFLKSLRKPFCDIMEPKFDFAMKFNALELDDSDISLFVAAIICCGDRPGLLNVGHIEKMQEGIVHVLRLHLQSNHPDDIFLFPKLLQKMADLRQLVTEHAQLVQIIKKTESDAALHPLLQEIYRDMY
# Sequence of human Retinoic Acid Receptor gamma (RARg), RARG (gene 5916) (P13631 whole entry, looked up, the tested form may be a part): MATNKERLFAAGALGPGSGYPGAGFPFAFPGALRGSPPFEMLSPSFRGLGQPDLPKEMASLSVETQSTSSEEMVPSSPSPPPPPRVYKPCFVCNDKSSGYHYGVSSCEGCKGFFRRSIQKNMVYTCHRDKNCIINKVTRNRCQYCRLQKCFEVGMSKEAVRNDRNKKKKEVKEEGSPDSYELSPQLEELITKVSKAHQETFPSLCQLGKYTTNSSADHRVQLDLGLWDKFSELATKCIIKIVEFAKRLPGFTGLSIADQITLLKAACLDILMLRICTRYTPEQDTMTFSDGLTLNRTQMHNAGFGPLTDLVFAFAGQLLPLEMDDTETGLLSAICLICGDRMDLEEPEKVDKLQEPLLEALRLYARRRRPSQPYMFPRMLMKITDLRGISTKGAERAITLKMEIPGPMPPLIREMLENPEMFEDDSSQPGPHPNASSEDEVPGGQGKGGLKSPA
# Sequence of human Peroxisome Proliferator-activated Receptor delta (PPARd), PPARD (gene 5467) (Q03181 whole entry, looked up, the tested form may be a part): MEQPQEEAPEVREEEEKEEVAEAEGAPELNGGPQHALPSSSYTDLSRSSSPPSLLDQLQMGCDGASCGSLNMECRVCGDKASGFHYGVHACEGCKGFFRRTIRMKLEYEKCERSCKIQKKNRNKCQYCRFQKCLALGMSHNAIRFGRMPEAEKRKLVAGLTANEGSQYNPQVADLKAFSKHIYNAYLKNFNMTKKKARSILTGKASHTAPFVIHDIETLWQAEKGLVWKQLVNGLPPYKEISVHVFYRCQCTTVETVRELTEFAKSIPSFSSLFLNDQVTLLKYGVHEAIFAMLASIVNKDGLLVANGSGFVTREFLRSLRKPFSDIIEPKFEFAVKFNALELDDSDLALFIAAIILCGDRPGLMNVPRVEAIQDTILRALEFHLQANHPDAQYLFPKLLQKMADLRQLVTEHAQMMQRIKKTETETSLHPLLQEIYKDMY
# Sequence of Peroxisome proliferator-activated receptor gamma (Homo sapiens) (P37231 whole entry, looked up, the tested form may be a part): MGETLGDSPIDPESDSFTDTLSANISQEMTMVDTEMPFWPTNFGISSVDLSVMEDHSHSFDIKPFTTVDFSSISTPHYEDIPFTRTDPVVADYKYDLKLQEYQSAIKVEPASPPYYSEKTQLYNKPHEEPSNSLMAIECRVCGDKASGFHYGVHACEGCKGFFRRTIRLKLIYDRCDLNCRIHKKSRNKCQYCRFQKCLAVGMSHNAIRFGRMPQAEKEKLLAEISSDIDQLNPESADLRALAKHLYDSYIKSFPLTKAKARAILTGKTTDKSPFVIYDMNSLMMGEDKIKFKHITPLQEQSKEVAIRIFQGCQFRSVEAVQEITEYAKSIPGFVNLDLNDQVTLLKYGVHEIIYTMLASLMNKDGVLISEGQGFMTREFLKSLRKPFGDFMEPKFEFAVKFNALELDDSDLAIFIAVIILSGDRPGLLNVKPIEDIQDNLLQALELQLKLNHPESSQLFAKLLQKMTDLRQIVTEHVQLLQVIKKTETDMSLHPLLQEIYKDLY
# Sequence of human Retinoic Acid Receptor beta (RARb), RARB (gene 5915) (P10826 whole entry, looked up, the tested form may be a part): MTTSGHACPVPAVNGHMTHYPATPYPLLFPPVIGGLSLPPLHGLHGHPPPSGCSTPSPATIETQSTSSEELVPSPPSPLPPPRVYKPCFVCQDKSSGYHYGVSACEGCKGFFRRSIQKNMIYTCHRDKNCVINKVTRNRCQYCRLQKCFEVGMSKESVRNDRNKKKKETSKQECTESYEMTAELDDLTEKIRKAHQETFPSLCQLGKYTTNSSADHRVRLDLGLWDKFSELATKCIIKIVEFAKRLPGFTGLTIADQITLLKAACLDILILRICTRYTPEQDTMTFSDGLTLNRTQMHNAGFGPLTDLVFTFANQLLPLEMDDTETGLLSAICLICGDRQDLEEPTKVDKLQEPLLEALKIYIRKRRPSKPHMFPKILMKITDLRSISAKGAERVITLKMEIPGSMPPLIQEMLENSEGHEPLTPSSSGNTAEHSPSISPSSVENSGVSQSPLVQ
compound,measurement,setting,value
O=c1[nH]c(=O)c2[nH]c(=O)[nH]c2[nH]1,outcome,[1],inactive
same,outcome,[2],inactive
same,outcome,[3],inactive
CCCCCCCCCCOS(=O)(=O)O,AC50,[1],27.6 µM (active)
CN(C)c1ccc(N=Nc2ccccc2C(=O)O)cc1,AC50,[1],23.2 µM (active)
same,outcome,[2],inactive
O=P(O)(O)Oc1ccccc1,outcome,[1],inactive
CCc1c(C(=O)O)c(=O)cnn1-c1ccc(Cl)cc1,outcome,[1],inactive
same,outcome,[2],inactive
same,outcome,[4],inactive
same,outcome,[5],inactive
CC(=O)c1ccc2c(c1)CCCC2,outcome,[1],inactive
same,outcome,[2],inactive
same,outcome,[4],inactive
same,outcome,[5],inactive
O=C(O)c1ccccc1Nc1cccc(C(F)(F)F)c1,AC50,[1],13.9 µM (active)
same,AC50,[2],40.1 µM (active)
same,AC50,[4],6.64 µM (active)
same,outcome,[5],inactive
same,outcome,[6],inactive
CCC(C)OC(=O)c1ccc(O)cc1 (centres undefined),outcome,[1],inactive
same,outcome,[2],inactive
same,AC50,[4],62.1 µM (active)
same,AC50,[5],14.8 µM (active)
same,outcome,[6],inactive
O=S(=O)(O)CC(O)CCl (centres undefined),outcome,[1],inactive
same,outcome,[2],inactive
same,AC50,[4],26.4 µM (active)
same,outcome,[5],inactive
CC/C=C\C/C=C\C/C=C\CCCCCCCC(=O)O,AC50,[1],42.3 µM (active)
same,outcome,[2],inactive
same,AC50,[4],14.6 µM (active)
CC(C)CCCC(C)CC=O (centres undefined),AC50,[1],45.8 µM (active)
same,outcome,[2],inactive
same,outcome,[4],inactive
same,outcome,[5],inactive
same,outcome,[7],inactive
CC(C)=CCCC(C)C=O (centres undefined),outcome,[1],inactive
same,outcome,[2],inactive
same,outcome,[4],inactive
same,AC50,[5],7.95 µM (active)
C=CCCCCCCCCC(=O)OCCCC,outcome,[1],inactive
same,outcome,[2],inactive
same,AC50,[4],67.8 µM (active)
same,outcome,[5],inactive
CC(C)c1ccc2c(c1)CC[C@H]1[C@](C)(CN)CCC[C@]21C,AC50,[1],6.09 µM (active)
same,outcome,[2],inactive
same,AC50,[4],6.02 µM (active)
same,outcome,[5],inactive
Nc1ccc(N=Nc2ccccc2)c(N)n1,AC50,[1],44.6 µM (active)
same,outcome,[2],inactive
same,outcome,[8],inactive
same,AC50,[4],59.4 µM (active)
same,outcome,[5],inactive
same,outcome,[6],inactive
[Cl][In]([Cl])[Cl],outcome,[1],inactive
same,outcome,[2],inactive
same,outcome,[8],inactive
same,outcome,[5],inactive
same,outcome,[6],inactive
same,outcome,[7],inactive
CCCCCCCCCCCCCCCCCC#N,outcome,[1],inactive
same,outcome,[2],inactive
same,outcome,[8],inactive
same,outcome,[4],inactive
same,outcome,[5],inactive
same,outcome,[6],inactive
same,outcome,[7],inactive
O=C(O)CC(C(=O)O)C(CC(=O)O)C(=O)O (centres undefined),outcome,[1],inactive
same,outcome,[2],inactive
same,outcome,[4],inactive
same,outcome,[5],inactive
same,outcome,[6],inactive
C=CC(C)(C)C,outcome,[1],inactive
same,outcome,[2],inactive
same,outcome,[4],inactive
same,outcome,[5],inactive
COC(=O)c1sccc1S(N)(=O)=O,outcome,[1],inactive
same,outcome,[2],inactive
same,outcome,[8],inactive
same,outcome,[4],inactive
same,outcome,[5],inactive
same,outcome,[6],inactive
same,outcome,[7],inactive
COc1cc(C)ccc1C(C)C,outcome,[1],inactive
same,outcome,[2],inactive
same,outcome,[8],inactive
same,outcome,[6],inactive
CCCCCCCC/C=C\CCCCCCCC(=O)OCCO,AC50,[1],8.71 µM (active)
same,outcome,[2],inactive
same,AC50,[4],4.78 µM (active)
same,outcome,[5],inactive
Cc1ccc(N)c([N+](=O)[O-])c1,outcome,[1],inactive
same,outcome,[2],inactive
same,outcome,[4],inactive
same,outcome,[5],inactive
CCCOC(=O)CCCCC(=O)OCCC,outcome,[1],inactive
same,outcome,[2],inactive
same,outcome,[4],inactive
same,outcome,[5],inactive
Nc1ncn([C@@H]2O[C@H](CO)[C@@H](O)[C@H]2O)c(=O)n1,outcome,[1],inactive
same,outcome,[2],inactive
same,outcome,[4],inactive
same,outcome,[5],inactive
same,outcome,[6],inactive
FC(F)=C(F)OC(F)(F)C(F)(F)C(F)(F)F,outcome,[1],inactive
same,outcome,[2],inactive
same,outcome,[4],inactive
same,outcome,[5],inactive
O=c1cc(-c2ccccc2)oc2ccccc12,outcome,[1],inactive
same,outcome,[2],inactive
same,AC50,[4],1.1 µM (active)
same,AC50,[5],6.29 µM (active)
same,outcome,[6],inactive
CCCCCC/C=C/C=O,AC50,[1],66.3 µM (active)
same,outcome,[2],inactive
same,AC50,[4],20.8 µM (active)
same,outcome,[5],inactive
same,outcome,[7],inactive
c1ccc(CNCc2ccccc2)cc1,outcome,[1],inactive
same,outcome,[2],inactive
same,outcome,[4],inactive
same,outcome,[5],inactive
O=C(c1ccccc1)c1ccc(O)c(O)c1O,outcome,[1],inactive
same,outcome,[2],inactive
same,outcome,[8],inactive
same,AC50,[4],47 µM (active)
same,AC50,[5],24 µM (active)
same,outcome,[7],inactive
O=C(O)CCCC[C@@H]1SC[C@@H]2NC(=O)N[C@@H]21,outcome,[1],inactive
same,outcome,[2],inactive
same,outcome,[8],inactive
same,outcome,[5],inactive
same,outcome,[7],inactive
CCOC(=O)[C@H](C)O,outcome,[1],inactive
same,outcome,[2],inactive
same,outcome,[8],inactive
same,outcome,[5],inactive
same,outcome,[6],inactive
CC(CC=O)CCCC(C)(C)O (centres undefined),outcome,[1],inactive
same,outcome,[2],inactive
same,outcome,[4],inactive
same,outcome,[5],inactive
same,outcome,[7],inactive
Cc1cccc(N(C)C(=S)Oc2ccc3ccccc3c2)c1,outcome,[1],inactive
same,outcome,[2],inactive
same,AC50,[4],2.88 µM (active)
same,AC50,[5],0.337 µM (active)
O=C(Nc1cccc(C(F)(F)F)c1)c1cc(Br)cc(Br)c1O,AC50,[1],1.58 µM (active)
same,outcome,[2],inactive
same,outcome,[8],inactive
same,AC50,[5],1.07 µM (active)
same,outcome,[6],inactive
same,outcome,[7],inactive
Oc1ccc(Cl)cc1Cc1cc(Cl)ccc1O,AC50,[1],6.86 µM (active)
same,outcome,[2],inactive
same,AC50,[4],4.51 µM (active)
same,AC50,[5],2.94 µM (active)
O=C(C=Cc1ccccc1)OCc1ccccc1,outcome,[1],inactive
same,outcome,[2],inactive
same,AC50,[4],0.162 µM (active)
same,outcome,[5],inactive
same,outcome,[7],inactive
N#CCc1ccc(Cl)cc1Cl,outcome,[1],inactive
same,outcome,[2],inactive
same,outcome,[4],inactive
same,outcome,[5],inactive
CCCCCCCC/C=C\CCCCCCCC(=O)O,AC50,[1],21.8 µM (active)
same,AC50,[2],100 µM (active)
same,AC50,[4],18.8 µM (active)
COC(=O)c1c(C)cc(O)c(C)c1O,outcome,[1],inactive
same,outcome,[2],inactive
same,outcome,[4],inactive
same,outcome,[5],inactive
same,outcome,[6],inactive
O=C1CCCCCCCCCCCCCCCO1,AC50,[1],54 µM (active)
same,AC50,[2],143 µM (active)
same,outcome,[8],inactive
same,outcome,[7],inactive

# From PubChem BioAssay (EPA / NIEHS)
